Assay results as given in the supplement of paper PMC3334620.
The full ranking holds about 33,000 sequences; the median of “E-score (-0.5 to 0.5)” is about -0.015, and the highest 2% start at about 0.3. Many of the other results were omitted from the sample, so the highest values are more common in it than they were.

These sequences were tested against T1, Abf1 (UniProt P14164) (assay: PBM E-score (8-mer binding enrichment) (E-score (-0.5 to 0.5)); higher = stronger / more preferred TF binding). Conditions: protein concentration: 200 nM; construct: GST-full length.
T1 sequence: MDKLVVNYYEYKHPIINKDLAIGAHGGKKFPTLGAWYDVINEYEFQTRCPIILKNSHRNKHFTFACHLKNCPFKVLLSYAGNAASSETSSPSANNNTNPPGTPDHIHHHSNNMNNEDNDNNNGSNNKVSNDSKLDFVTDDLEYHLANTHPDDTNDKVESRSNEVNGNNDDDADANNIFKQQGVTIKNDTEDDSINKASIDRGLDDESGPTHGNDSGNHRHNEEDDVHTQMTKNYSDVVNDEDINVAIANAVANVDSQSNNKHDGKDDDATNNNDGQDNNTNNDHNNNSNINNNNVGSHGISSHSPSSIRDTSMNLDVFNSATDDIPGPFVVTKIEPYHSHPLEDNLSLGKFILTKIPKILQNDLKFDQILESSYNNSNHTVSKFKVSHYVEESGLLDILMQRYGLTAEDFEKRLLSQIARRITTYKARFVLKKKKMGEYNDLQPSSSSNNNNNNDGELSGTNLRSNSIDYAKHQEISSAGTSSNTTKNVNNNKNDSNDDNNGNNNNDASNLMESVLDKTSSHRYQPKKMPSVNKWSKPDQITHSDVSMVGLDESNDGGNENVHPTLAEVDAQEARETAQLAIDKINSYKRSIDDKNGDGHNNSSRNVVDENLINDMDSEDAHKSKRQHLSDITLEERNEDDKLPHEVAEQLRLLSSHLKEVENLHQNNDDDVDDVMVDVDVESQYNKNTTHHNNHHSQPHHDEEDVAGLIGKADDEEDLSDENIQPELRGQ
Method in brief: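 Masliner-normalised scans of fluorescent anti-GST signal were the basis for scoring. That signal came from GST-tagged yeast transcription factors applied at about 100-200 nM to double-stranded universal all-10-mer Agilent arrays on fresh or once-stripped slides. Each ungapped eight-base word, pooled with its reverse complement, received an E-score from the Universal PBM Analysis Suite.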

Sequence	PBM E-score
CTATATCA	0.267
GTGACACA	0.343
CCTCTATC	-0.0168
AGTGAAGA	0.129
CCCACAAC	-0.0362
CCGAGGTC	-0.0891
AGATTCCC	-0.0908
GATGATTA	0.263
ATACGTAA	0.24
CATCGCGA	0.2
AAATATGC	0.0361
AGCGATAG	0.0445
CATATCAA	0.222
GTTGACGA	0.21
AGACTTTA	0.0584
ACGAAACC	0.196
CTTAGCGA	0.0369
CATTAGTC	-0.14
GTCTAAAC	0.00585
GTGACGAA	0.315
CTCTCTGA	-0.149
ATACCGAA	0.189
GGGCTCTA	-0.22
CGATATCC	0.17
ATCACTGC	0.32

Sequence	PBM E-score
AAGAGGAA	-0.0719
ACGTTGGA	0.142
CGATATTC	0.225
AACCCTAA	0.00952
ATGACCTA	0.235
TACGAAAA	0.297
GTTTATCA	0.304
AGCTTGAC	-0.245
AAAGATCA	0.164
ACATCACC	0.353
AGTGACAC	0.382
CGGGGAGC	-0.00752
CATGATCA	0.33
TAGTGAAA	-0.0802
TATGATCA	0.309
ACTTCGCA	0.0373
CAATATCA	0.283
AGCGATAT	0.352
ATCACGAT	0.26
AGGTCACC	0.282
GATATCAA	0.207
AATGTACG	0.192
AGCAGGCA	-0.114
CCGTCATA	0.37
AGTTACGG	0.0796

Sequence	PBM E-score
CATACGAC	0.333
AATTTCGC	-0.0531
AGGTACCT	-0.101
GCTATCCA	0.00713
ATACCGGC	0.0536
CGAATGGA	0.0823
ACTCTGAC	-0.0634
GACGTGCA	0.358
CTCCGGCC	-0.212
AGCTACCG	-0.0848
ATCACGAC	0.363
CACTGCAA	0.0215
ACGTCAAT	0.116
AGTTAACT	-0.0757
ATTGACGA	0.377
GCGTGAGA	0.168
ACCGTATA	0.384
CCTGTCTC	-0.123
AATGATAA	0.408
ACGGTCGC	0.134
AAATGACC	0.215
TGTGCACA	0.0303
TGATCACA	0.292
AACGGCAT	0.226
CCGTATGC	0.0398

Sequence	PBM E-score
ACGTACAG	-0.0233
GTACGTAC	-0.0114
ACGTACAA	0.218
GGATGAAA	0.128
CAGCGATA	0.16
GGTCGTAC	0.212
CGGCCGAG	0.0212
ATATCGCG	0.382
TCCGTAGA	0.143
ATGATGAG	0.141
AGTACGAG	0.00494
ACCACTGG	-0.103
AGTCACTC	0.232
CATATCAC	0.389
GGTACGGA	0.13
ATCTACGA	0.233
GTAGTGAA	0.0467
ACGAAGTC	0.152
TACCGCGA	-0.111
ACGTATCA	0.33
CAAATGAC	0.144
GGTAGGAA	-0.0834
GGAAGGAC	0.0147
GGCATCAC	0.0726
ATCCCGTA	0.215

Sequence	PBM E-score
AATTGAAG	-0.0559
ACAGCCGC	-0.223
ACGCACGA	0.389
AACATCAG	0.0871
ACGACAAC	0.265
CAAGGAAA	-0.198
CATGACGA	0.374
ACCACTAA	-0.0853
AAGATCGG	-0.163
GCAAACGC	0.00943
AAATCACC	0.336
AACACGAA	0.205
ATGGAAAA	0.177
CATGTCAC	0.383
ATGACAAC	0.343
AGGTGAGG	0.115
TAATATGA	0.261
GTGGTCAA	0.0649
ATCCACGA	0.199
AGATAATA	0.107
CGACGGCG	0.171
